Data from PubChem BioAssay (Tox21).
Inconclusive results are not listed. Activity calls are given as the source filed them. The call rests on the fitted dose curve; in most records, active means well fitted curve in the direction sought with a large enough effect in the repeat runs; inconclusive means weak or mixed curves; inactive means no such curve, though single readings can be large; an effect the other way counts as inactive or inconclusive.

Columns and labels:
[1] = A CellTox Green Cytotoxicity Assay to monitor cytotoxicity in HEK293 cells - 32 hour (AID 1224881); further: nearly all actives have a fitted effect of over 40% in size
How it was run: (§1)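 HEK293 cells premixed with CellTox Green dye were seeded at 600 cells/well and left 5 h at 37 C/5% CO2 before pin transfer of 23 nL compound in DMSO. Fluorescence from dye bound to dead-cell DNA was read during 40 h treatment.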

[2] = A CellTox Green Cytotoxicity Assay to monitor cytotoxicity in HepG2 cells - 0 hour (AID 1224882); further: nearly all actives have a fitted effect of over 35% in size
How it was run: (§2)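 HepG2 cells were seeded together with the CellTox Green dye at 600 cells/well, left 5 h at 37 C/5% CO2, then given compounds in DMSO. Fluorescence from dye bound to dead-cell DNA was read repeatedly over 40 h of treatment at 37 C.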

[3] = A CellTox Green Cytotoxicity Assay to monitor cytotoxicity in HepG2 cells - 32 hour (AID 1224883); further: nearly all actives have a fitted effect of over 50% in size
How it was run: as §2

[4] = A CellTox Green Cytotoxicity Assay to monitor cytotoxicity in HEK293 cells - 8 hour (AID 1224884); further: nearly all actives have a fitted effect of over 35% in size
How it was run: as §1

[5] = qHTS RealTime-Glo MT Cell Viability Assay in HepG2 cells - 16 hour (AID 1224885); further: nearly all actives have a fitted effect of over 50% in size
How it was run: (§3)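 Real-time, nonlytic viability: 600 HepG2 cells/well mixed with NanoLuc enzyme plus prosubstrate; 5 h settle, compound (DMSO) added by pintool; luminescence monitored over 40 h at 37 C.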

[6] = qHTS RealTime-Glo MT Cell Viability Assay in HEK293 cells - 24 hour (AID 1224886); further: nearly all actives have a fitted effect of over 50% in size; further: potency means the concentration at half of the fitted maximal effect; on activity change, negative = cytotoxicity: top concentration of the series differs between compounds
How it was run: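 Cells + reagent dispensed (600 cells/well, HEK293) → 5 h at 37 C/5% CO2 → 23 nL compound in DMSO pinned → 40 h at 37 C → luminescence read at 0, 8, 16, 24, 32, 40 h.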

[7] = qHTS RealTime-Glo MT Cell Viability Assay in HEK293 cells - 8 hour (AID 1224887); further: nearly all actives have a fitted effect of over 50% in size; further: potency means the concentration at half of the fitted maximal effect; on activity change, negative = cytotoxicity: top concentration of the series differs between compounds
How it was run: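 HEK293 cells mixed with RealTime-Glo reagents (NanoLuc plus cell-permeant prosubstrate) at 600 cells/well, preincubated 5 h at 37 C/5% CO2, then given 23 nL compound in DMSO. Nonlytic luminescence from viable cells was read at 0, 8, 16, 24, 32 and 40 h.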

[8] = A CellTox Green Cytotoxicity Assay to monitor cytotoxicity in HEK293 cells - 16 hour (AID 1224888); further: nearly all actives have a fitted effect of over 35% in size
How it was run: as §1

[9] = qHTS RealTime-Glo MT Cell Viability Assay in HepG2 cells - 0 hour (AID 1224889); further: nearly all actives have a fitted effect of over 50% in size
How it was run: as §3
On the % scale 0 is the no-effect control and ±100 the full control effect.

COC[C@H](c1ccc(C(F)(F)F)cc1)N1CCN(C2(C)CCN(C(=O)c3c(C)ncnc3C)CC2)C[C@H]1C
inactive: Potency [1] | Potency [2] | Potency [3] | Potency [4] | outcome [5] | Potency [6] | Potency [7] | Potency [8] | Potency [9]

CC(C)N1C(=O)c2ccccc2C1=O
inactive: Potency [1] | Potency [2] | Potency [3] | Potency [4] | outcome [5] | Potency [6] | Potency [7] | Potency [8] | Potency [9]

C(=C(c1ccccc1)c1ccccc1)c1ccccc1
inactive: Potency [1] | Potency [2] | Potency [3] | outcome [5] | Potency [6] | Potency [7] | Potency [8] | Potency [9]

C=C[Si](OC)(OC)OC
inactive: Potency [1] | Potency [2] | Potency [3] | Potency [4] | outcome [5] | Potency [6] | Potency [7] | Potency [8] | Potency [9]

C=C(C)C(=O)OCCC(C)OC(=O)C(=C)C (stereo not drawn)
inactive: Potency [1] | Potency [2] | Potency [3] | Potency [4] | outcome [5] | Potency [6] | Potency [7] | Potency [8] | Potency [9]

O=S(=O)(c1cccc2cnccc12)N1CCCNCC1
inactive: Potency [1] | Potency [2] | outcome [5] | Potency [7] | Potency [8] | Potency [9]

Nc1[nH]c(=O)ncc1F
inactive: Potency [1] | Potency [2] | Potency [4] | outcome [5] | Potency [6] | Potency [7] | Potency [8] | Potency [9]

N#CC1(O)CCCCC1
inactive: Potency [1] | Potency [2] | Potency [3] | Potency [4] | outcome [5] | Potency [7] | Potency [8] | Potency [9]

CCOC(=O)Nc1ccc2c(c1)N(C(=O)CCN1CCOCC1)c1ccccc1S2
inactive: Potency [1] | Potency [2] | Potency [3] | Potency [4] | outcome [5] | Potency [6] | Potency [7] | Potency [8] | Potency [9]

C1CCCCCCCCCCC1
inactive: cytotoxicity increase [1] -37.3% [at 15.8 µM] | cytotoxicity [2] -1.21% [at 15.8 µM] | cytotoxicity increase [3] -10.5% [at 15.8 µM] | activity change, negative = cytotoxic [5] -3.94% [at 15.8 µM] | activity change [8] -33.7% [at 15.8 µM, stronger effect = higher value] | activity change, negative = cytotoxicity [9] -19.7% [at 15.8 µM]

CC1=CC(=O)CCC1
inactive: Potency [1] | Potency [2] | Potency [3] | Potency [4] | outcome [5] | Potency [6] | Potency [7] | Potency [8] | Potency [9]

CSc1nc(NC2CC2)nc(NC(C)(C)C)n1
active: Potency [6] 21.9 µM | Potency [7] 19.5 µM
inactive: Potency [1] | Potency [2] | Potency [4] | outcome [5] | Potency [8] | Potency [9]

OC[C@H]1O[C@@H]2O[C@H]3[C@H](O)[C@@H](O)[C@@H](O[C@H]4[C@H](O)[C@@H](O)[C@@H](O[C@H]5[C@H](O)[C@@H](O)[C@@H](O[C@H]6[C@H](O)[C@@H](O)[C@@H](O[C@H]7[C@H](O)[C@@H](O)[C@@H](O[C@H]8[C@H](O)[C@@H](O)[C@@H](O[C@H]9[C@H](O)[C@@H](O)[C@@H](O[C@H]1[C@H](O)[C@H]2O)O[C@@H]9CO)O[C@@H]8CO)O[C@@H]7CO)O[C@@H]6CO)O[C@@H]5CO)O[C@@H]4CO)O[C@@H]3CO
inactive: Potency [1] | Potency [2] | Potency [3] | outcome [5] | Potency [6] | Potency [7] | Potency [8] | Potency [9]

Oc1ccc2c(c1)OC[C@@H](N1CCC(O)(c3ccc(F)cc3)CC1)[C@H]2O
inactive: Potency [1] | Potency [2] | Potency [3] | outcome [5] | Potency [6] | Potency [7] | Potency [8] | Potency [9]

CCCCCCC(=O)OCC
inactive: Potency [1] | Potency [2] | Potency [3] | Potency [4] | outcome [5] | Potency [6] | Potency [7] | Potency [8] | Potency [9]
